Bioassay records as filed in PubChem BioAssay.
Rab9 prom act: activators of Rab9 promoter. Huh7 Rab9 promoter-luciferase reporter, luminescence, 24 h. Potency, µM (titrated, usually from 9.22 µM), for the others: top-dose activation, negative = inhibition, hits mostly activators. hit rate 2.8% among 320,000; further: % of control where 0% means no effect; nearly all actives have a fitted effect of over 60% in size
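Cells were plated at 1500 per well in reduced-serum medium with 10% FBS and left 2 h. Compound in DMSO was then added for 24 h at 37 °C. Reporter signal was read by luminescence after 10 min with luciferase detection reagent.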
ELG1 repair inh: inhibitors of ELG1-dependent DNA repair in HEK293T cells; HEK293T ELG1-luciferase reporter, luminescence, 16 h; DNA damage induced by 5-fluorouridine; Potency, µM (top dose mostly 46.1 µM), without a hit: at the top dose activity change, negative = inhibition, actives largely listed as inhibitors; hit rate 2.3% among 330,000; further: on the % scale 0 is the no-effect control and ±100 the full control effect; nearly all actives have a fitted effect of over 55% in size
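DMSO vehicle served as the neutral condition. Each well held 2,000 cells given 5-fluorouridine plus compound; after 16 hr at 37 °C/5% CO2, ONE-Glo was added and luciferase measured 30 min later.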
NPC1 promoter act: activators of NPC1 promoter | hit rate 2.4% among 320,000 | Huh7 NPC1 promoter luciferase reporter, 24 h | Potency, µM (series often up to 9.22 µM), inactives show top-dose activation, hits mostly activators | AID 485313; further: % of control where 0% means no effect; nearly all actives have a fitted effect of over 60% in size
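Quantitative HTS used a cell-based reporter: Huh7 cells stably bearing the NPC1 promoter upstream of luciferase were treated with compounds for 24 h, and promoter activation was read as luminescence.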
SMN2 splice enh: enhancers of SMN2 splice variant expression | hit rate 2.8% among 210,000 | Potency, µM (series often up to 46.1 µM), inactives show at the highest dose activity change, positive = activation, usual class: activators | HEK293 SMN2-luciferase splicing reporter, luminescence, 30-36 h | AID 1458; further: % of control where 0% means no effect; nearly all actives have a fitted effect of over 55% in size
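HEK293 cells carry an SMN2 […]–luciferase reporter in which exon 7 inclusion puts luciferase in frame. Cells were plated 10-12 h before compound addition, then incubated 30-36 h at 37C. ONE-Glo luminescence was read; sodium butyrate at 4.5 mM final served as control.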
ELG1 genotoxic: inducers of genotoxicity in HEK293T ELG1-luciferase cells. AID 504466. Potency, µM (top dose mostly 46 µM), for the others: at the top dose activity change, positive = activation, actives largely listed as activators. hit rate 1.3% among 330,000. HEK293T ELG1-luciferase reporter, luminescence, 16 h; further: % of control where 0% means no effect; nearly all actives have a fitted effect of over 60% in size
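Cells (2,000/well) expressing the ELG1-luciferase fusion are dosed by pin tool and kept 16 hr at 37 °C, 5% CO2. Signal comes from ONE-Glo luciferase reagent after 30 min at room temperature.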
FLuc modulator: firefly luciferase modulation, counter-screen for miR-21 project; hit rate 6.9% among 360,000; purified FLuc, Km substrates, luminescence inhibition; Potency, µM (doses to about 57.5 µM), for the others: top-dose activity change, negative = inhibition, usual class: inhibitors; P08659;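 further: plate controls were vehicle for no effect and reference inhibitor for full effect; nearly all actives have a fitted effect of over 55% in size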
Target sequence (P08659 whole entry, looked up): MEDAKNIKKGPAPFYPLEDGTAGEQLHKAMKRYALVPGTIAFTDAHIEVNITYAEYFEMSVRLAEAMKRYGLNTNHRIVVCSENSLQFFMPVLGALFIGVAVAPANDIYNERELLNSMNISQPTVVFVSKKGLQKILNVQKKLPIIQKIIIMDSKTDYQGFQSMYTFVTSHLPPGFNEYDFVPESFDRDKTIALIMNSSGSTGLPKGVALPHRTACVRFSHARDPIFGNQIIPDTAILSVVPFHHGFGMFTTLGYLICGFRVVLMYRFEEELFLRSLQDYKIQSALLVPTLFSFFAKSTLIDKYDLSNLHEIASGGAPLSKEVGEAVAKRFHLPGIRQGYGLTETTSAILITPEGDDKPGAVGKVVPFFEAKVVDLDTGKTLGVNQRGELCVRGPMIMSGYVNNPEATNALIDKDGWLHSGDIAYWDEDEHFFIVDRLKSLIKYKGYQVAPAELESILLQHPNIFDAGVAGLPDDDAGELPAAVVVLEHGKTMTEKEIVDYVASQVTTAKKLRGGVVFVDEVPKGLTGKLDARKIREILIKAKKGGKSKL
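Purified P. pyralis luciferase (10nM final) with 10uM D-luciferin and 10uM ATP (Km levels) in 50mM Tris acetate pH 7.5, 10mM Mg acetate, 0.01% Tween-20, 0.05% BSA; qHTS 6-point titration, ~60 µM downward; luminescence read.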
Active calls of the source: *; ? = inconclusive; nt = no result given; [ ] = remark or other dose. A selection: hits, their analogues and other compounds. The true share with any hit is near 9.4%. The call rests on the fitted dose curve; in most records, active means well fitted curve in the direction sought with a large enough effect; inconclusive means small, poorly fitted or top-dose-only effect, or another doubt; inactive means no such curve, though single readings can be large; an effect the other way counts as inactive or inconclusive. Potency means the concentration at half of the fitted maximal effect.

SMILES	Rab9 prom act	ELG1 repair inh	NPC1 promoter act	SMN2 splice enh	ELG1 genotoxic	FLuc modulator
COc1cccc(-c2nc(CS(=O)(=O)CC(=O)Nc3c(C)cc(C)cc3C)c(C)o2)c1	nt	nt	nt	1%	nt	-9%
Cc1cccc(N2CCN(C(=O)CCCOc3ccccc3)CC2)c1C	2.5µM*	?	3.2µM*	16µM*	2.6µM*	7.6µM*
CCNC(=S)NNC(=O)c1cc(-c2ccc(OCC)cc2)nc2ccccc12	?	?	?	-14%	-7%	0.024µM*
Cc1nn(-c2cccc(C(F)(F)F)c2)c(Cl)c1/C=N/Nc1cccc(C(=O)O)c1	0.1µM*	?	0.11µM*	0.4µM*	0.41µM*	1.5µM*
CCc1ccc(S(=O)(=O)Nc2cccc(-c3ccc4nncn4n3)c2)s1	-3%	?	-12%	-31%	10%	1%
Cc1ccc(Nc2nc(N3CCOCC3)nc(N3CCOCC3)n2)cc1C	-6%	?	-5%	nt	-1%	4%
CCC(=O)Nc1cc2nn(-c3ccc(C)cc3)nc2cc1C	?	?	?	-56%	?	0.11µM*
CC(=O)N1CCN(c2ccc(NCc3ccccc3)cc2)CC1	15%	3%	4%	-25%	-2%	-3%
CN(C)S(=O)(=O)c1cccc(NC(=O)c2n[nH]c(=O)c3ccccc23)c1	-4%	?	-1%	-2%	-5%	-12%
CCN(c1ccc(Cl)cc1)S(=O)(=O)c1nnc(NC(=O)c2ccccc2C)s1	nt	nt	nt	nt	nt	4%
CCNC(=S)N1CCN(c2nc(-c3cccc(OC)c3)cs2)CC1	3%	?	3%	nt	-8%	19µM*
N#Cc1ccc(Oc2nc(Nc3ccc(F)cc3)nc(N3CCCC3)n2)cc1	4%	16µM*	0%	-24%	-7%	-7%
Cc1cc(-c2ccc(S(=O)(=O)NCc3ccccc3Cl)s2)on1	nt	nt	nt	nt	nt	-13%
CN1/C(=C\C(=O)c2cncc(Br)c2)C(C)(C)c2ccccc21	-14%	16µM*	-7%	-51%	-10%	-14%
CCOC(=O)c1ccc2c(c1)N(Cc1cccc(C(F)(F)F)c1)C(=O)c1ccccc1S2(=O)=O	nt	nt	nt	nt	nt	5%
COc1cc(SC)ccc1C(=O)Nc1ccc(C)cc1C	3.5µM*	?	2.5µM*	13µM*	?	2.7µM*
O=C(Nc1ccccn1)c1ccc(-c2ccccc2)cc1	0.089µM*	?	0.1µM*	nt	?	0.21µM*
COc1cc(CNC(=O)c2sc3ncccc3c2-n2cccc2)cc(OC)c1OC	nt	nt	nt	nt	nt	0%
OCCNc1nc(-c2cccnc2)nc2ccccc12	-5%	0%	0%	-16%	-11%	2%
O=C(c1ccc(-c2nc3ccccc3s2)o1)N1CCN(c2ccccc2O)CC1	?	-7%	?	nt	-9%	17µM*
CC(=O)NC(C)C(=O)OCC(=O)c1ccc(-c2ccccc2)cc1 (stereo not drawn)	-4%	?	-3%	7%	11%	13µM*
O=C(O)c1c2c(nc3ccccc13)/C(=C/c1ccc(OC(F)F)cc1)CCC2	?	?	?	nt	?	12µM*
C(=N\c1nc2ccccc2n1CCN1CCCCC1)/c1ccc2c(c1)OCO2	-1%	11%	10%	-6%	2%	-11%
Cc1ccc(NC(=O)C2CCCN(S(=O)(=O)c3cccc4cccnc34)C2)cc1Cl (stereo not drawn)	nt	nt	nt	-19%	nt	-8%
CC(N)CN (stereo not drawn)	nt	nt	nt	-7%	nt	nt
SMILES	Rab9 prom act	ELG1 repair inh	NPC1 promoter act	SMN2 splice enh	ELG1 genotoxic	FLuc modulator
CC(=O)/C=C1/C(=O)Nc2ccccc21	0%	-2%	-7%	1%	9%	-5%
COc1ccc(N=Nc2nc(-c3ccccc3)c(-c3ccccc3)[nH]2)cc1	-4%	?	0%	2%[1.84 µM]	-8%	9.5µM*
N#CC1=C2C=Cc3ccccc3N2CCCC1=O	2.8µM*	?	2.2µM*	23%	?	11µM*
CCn1c(SCC(=O)Nc2ccc(OCc3ccccc3)cc2)nnc1-c1ccco1	-4%	?	-4%	-32%	-9%	15µM*
COC(=O)c1cccc(S(=O)(=O)N(Cc2ccco2)Cc2cc3ccc(OC)cc3[nH]c2=O)c1	17%	?	-5%	nt	-8%	3%
O=C(CNCc1ccccc1Cl)Nc1cc(S(=O)(=O)N2CCOCC2)ccc1Cl	nt	?	nt	nt	-5%	nt
O=C(Nc1nc(-c2ccc(Cl)s2)cs1)c1cccs1	27%	-3%	?	5%	7%	11µM*
Cc1ccc(NC(=O)Cc2ccccc2F)cc1S(=O)(=O)N1CCCCCC1	-4%	12µM*	-1%	nt	-3%	-2%
CC(=O)c1cccc(-c2csc(N3CCC(C(N)=O)CC3)n2)c1	0.4µM*	?	1.3µM*	nt	14%	17µM*
C=CCNC(=O)N1CCc2nc(COc3ccccc3)c3c(c2C1)CO[C@@H](C)C3	nt	nt	nt	-10%[9.22 µM]	nt	nt
O=C(Cn1nnnc1-c1ccccc1F)Nc1ccc(F)c(F)c1	nt	nt	nt	-2%	nt	2%
Cc1ccc(-c2nc(C#N)c(N3CCC(C)CC3)o2)cc1	0.1µM*	16%	?	nt	3%	?
Cc1cc(C)nc(NC(N)=NC2CCCCC2)n1	-8%	?	0%	-6%	-10%	0%
COc1c(O)ccc(/C=N\NC(=O)c2ccc3c(c2)OCO3)c1[N+](=O)[O-]	0%	?	4%	nt	13%	15µM*
Cc1cc(C)n2nc(CNC(=O)c3ccc(Cl)cc3)nc2n1	nt	nt	nt	6%	nt	-2%
COc1cc(COC(=O)Oc2ccc(CNC(C)=O)cc2OC)c([N+](=O)[O-])cc1OC	-5%	10%	-3%	nt	4%	-4%
CN1C(=O)/C(=C/c2cccc(Cl)c2)Sc2ccc(C(=O)N3CCOCC3)cc21	-3%	?	-11%	nt	-10%	-16%
C(=N\Nc1ncnc2nc[nH]c12)/c1cccs1	?	?	?	35µM*	16µM*	13µM*
CCC(=O)N1CCc2cc(S(=O)(=O)CCC(=O)Nc3cc(Cl)ccc3OC)ccc21	nt	nt	nt	-9%	nt	-15%
C=C1C(=O)OC2CC1C(OC(C)=O)CC(C)=CCCC(C)=CCC[C@@]2(C)O (stereo partly drawn)	nt	nt	nt	-93%	nt	nt
COc1ccc(-n2nc(C(=O)NCC(=O)N3CCCC3)c3ccccc3c2=O)cc1Cl	11%	-4%	-2%	nt	-5%	8.5µM*
